The source of these data is the supplement of paper PMC10849652.

Assay in all cases: log2 fold change, soluble protein after heating vs DMSO (PISA); higher = thermal stabilisation; K562 lysate, 10 uM; active = over 0.2 and 3.5 SD of the protein, either way, in both replicates (recomputed)
Compound in one test: C#Cc1cccc(Nc2ncnc3cc(OCCOC)c(OCCOC)cc23)c1 [erlotinib]
The essentials: (§1)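 Soluble protein was defined as the supernatant remaining after 21,000xg for 90 min, following pooling of heated aliquots and adjustment to 0.5% NP-40 at 4°C. Before that, crude K562 extract at 1 mg/mL protein in PBS pH 7.4 with 1 mM MgCl2 was treated with 10 μM compound for 30 min and heated for 3 min across 48°C-58°C. Quantification used TMTpro 16plex LC-MS/MS with channel sums equalised, and values are log-two fold changes in thermal stability relative to solvent controls from duplicates.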

Compound in test [1]: C/C(=N\NC(=O)C1=CC(=CC=C1)S(=O)(=O)N2CCOCC2)/C3=C(C=CC(=C3)Cl)O
In a few lines: as §1

Compound in test [2]: C1=CC(=CC=C1C2=NC3=C(N2)C=C(C=C3)C(=O)N)OC4=CC=C(C=C4)Cl
The essentials: as §1

Compound in test [3]: C1=CC2=C(C=CC(=C2)/C=C\3/C(=O)NC(=NCC4=CC=CS4)S3)N=C1
The essentials: as §1

Compound in test [4]: C1=CC2=NC=CN=C2C=C1/C=C/3\C(=O)NC(=O)S3
In a few lines: as §1

Compound in test [5]: C1=CC=C(C=C1)C2=NC(=C(N2)C3=CC=NC=C3)C4=CC(=C(C=C4)Cl)O
The essentials:
as §1

Compound in test [6]: C1=CC=C2C(=C1)C3=NNC4=CC=CC(=C43)C2=O
The essentials:
as §1

Compound in test [7]: C1CCN(C1)C(=O)NC2=CC=CC(=C2)NC3=NC=C(C(=N3)NCCC4=CN=CN4)Br
The essentials: as §1

Compound in test [8]: C1CN(CCC1(CC2=CC=C(C=C2)Cl)N)C3=NC=NC4=C3C=CN4
In a few lines: as §1

Compound in the next test: C1COCCN1CCN2C3=CC=CC=C3N=C2NC(=O)C4=CC(=CC=C4)[N+](=O)[O-] [IRAK-1-4 Inhibitor I]
The essentials: as §1

About 8,800 targets were measured; listed, in parts, are those with a hit and a random draw of the rest. About 0.5% of all pairs of compound and target were hits. Unmarked numbers belong to inactive results.

Chain of UniProt Q8N1F8 (Q8N1F8 whole entry, looked up): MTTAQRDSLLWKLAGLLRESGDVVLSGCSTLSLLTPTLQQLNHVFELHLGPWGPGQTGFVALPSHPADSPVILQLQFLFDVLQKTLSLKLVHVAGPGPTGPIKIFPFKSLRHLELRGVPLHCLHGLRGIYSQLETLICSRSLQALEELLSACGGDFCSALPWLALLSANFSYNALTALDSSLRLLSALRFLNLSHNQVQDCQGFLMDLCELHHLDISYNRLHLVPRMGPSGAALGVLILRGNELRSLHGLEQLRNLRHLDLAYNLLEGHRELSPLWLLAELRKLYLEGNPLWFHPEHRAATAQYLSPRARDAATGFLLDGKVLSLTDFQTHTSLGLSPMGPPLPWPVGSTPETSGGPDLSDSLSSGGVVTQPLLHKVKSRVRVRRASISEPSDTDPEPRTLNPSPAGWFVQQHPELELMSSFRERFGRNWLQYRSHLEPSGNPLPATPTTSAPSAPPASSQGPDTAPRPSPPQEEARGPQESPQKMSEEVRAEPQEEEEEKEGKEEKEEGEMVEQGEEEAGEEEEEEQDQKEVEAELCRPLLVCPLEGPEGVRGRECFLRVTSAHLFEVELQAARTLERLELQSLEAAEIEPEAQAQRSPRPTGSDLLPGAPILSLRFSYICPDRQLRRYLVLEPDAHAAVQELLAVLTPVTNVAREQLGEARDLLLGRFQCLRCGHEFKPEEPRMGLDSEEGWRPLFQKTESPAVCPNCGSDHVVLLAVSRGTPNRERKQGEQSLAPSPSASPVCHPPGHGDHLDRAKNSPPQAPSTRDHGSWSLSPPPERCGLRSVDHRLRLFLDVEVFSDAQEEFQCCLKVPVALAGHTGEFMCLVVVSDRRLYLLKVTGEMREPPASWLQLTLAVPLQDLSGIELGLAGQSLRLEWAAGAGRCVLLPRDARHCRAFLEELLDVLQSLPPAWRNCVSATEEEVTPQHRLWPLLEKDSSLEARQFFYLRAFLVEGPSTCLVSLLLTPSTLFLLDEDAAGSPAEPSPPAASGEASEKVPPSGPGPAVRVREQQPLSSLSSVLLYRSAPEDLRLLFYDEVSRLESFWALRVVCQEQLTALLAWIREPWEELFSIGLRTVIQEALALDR
Chain of UniProt O60504 (O60504 whole entry, looked up): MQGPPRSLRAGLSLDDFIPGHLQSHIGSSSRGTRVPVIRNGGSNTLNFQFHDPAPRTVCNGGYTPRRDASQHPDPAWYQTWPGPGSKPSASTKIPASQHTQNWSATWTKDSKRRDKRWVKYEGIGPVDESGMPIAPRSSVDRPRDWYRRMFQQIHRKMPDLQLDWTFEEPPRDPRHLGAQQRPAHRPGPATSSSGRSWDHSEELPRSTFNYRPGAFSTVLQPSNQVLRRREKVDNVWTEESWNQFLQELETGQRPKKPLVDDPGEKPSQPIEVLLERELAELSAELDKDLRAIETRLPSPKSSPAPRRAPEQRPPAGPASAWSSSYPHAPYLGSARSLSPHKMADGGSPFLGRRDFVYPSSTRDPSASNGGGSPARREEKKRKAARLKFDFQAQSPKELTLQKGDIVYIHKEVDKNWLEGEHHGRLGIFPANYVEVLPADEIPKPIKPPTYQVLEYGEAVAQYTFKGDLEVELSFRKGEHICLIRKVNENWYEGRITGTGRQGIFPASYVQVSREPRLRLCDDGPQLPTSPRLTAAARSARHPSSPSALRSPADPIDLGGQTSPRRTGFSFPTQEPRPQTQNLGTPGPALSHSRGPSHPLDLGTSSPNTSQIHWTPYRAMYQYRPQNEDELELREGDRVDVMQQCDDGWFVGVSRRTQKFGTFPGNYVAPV
Chain of UniProt Q13043 (Q13043 whole entry, looked up): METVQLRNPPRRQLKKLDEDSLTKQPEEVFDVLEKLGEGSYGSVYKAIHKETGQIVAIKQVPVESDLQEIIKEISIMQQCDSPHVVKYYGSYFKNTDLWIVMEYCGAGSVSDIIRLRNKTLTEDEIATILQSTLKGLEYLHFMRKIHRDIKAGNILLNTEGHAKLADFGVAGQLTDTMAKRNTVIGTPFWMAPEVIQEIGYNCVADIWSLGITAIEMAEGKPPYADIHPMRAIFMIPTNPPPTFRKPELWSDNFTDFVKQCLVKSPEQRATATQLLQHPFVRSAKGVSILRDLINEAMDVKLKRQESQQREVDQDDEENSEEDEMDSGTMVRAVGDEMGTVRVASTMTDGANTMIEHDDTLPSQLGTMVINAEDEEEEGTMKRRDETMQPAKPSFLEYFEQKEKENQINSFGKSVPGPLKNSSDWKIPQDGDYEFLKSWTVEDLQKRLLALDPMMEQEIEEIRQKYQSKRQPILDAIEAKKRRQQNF
Chain of UniProt Q8NHG7 (Q8NHG7 whole entry, looked up): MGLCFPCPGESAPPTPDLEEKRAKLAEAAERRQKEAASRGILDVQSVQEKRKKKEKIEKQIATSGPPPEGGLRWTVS
Chain of UniProt Q9H2V7 (Q9H2V7 whole entry, looked up): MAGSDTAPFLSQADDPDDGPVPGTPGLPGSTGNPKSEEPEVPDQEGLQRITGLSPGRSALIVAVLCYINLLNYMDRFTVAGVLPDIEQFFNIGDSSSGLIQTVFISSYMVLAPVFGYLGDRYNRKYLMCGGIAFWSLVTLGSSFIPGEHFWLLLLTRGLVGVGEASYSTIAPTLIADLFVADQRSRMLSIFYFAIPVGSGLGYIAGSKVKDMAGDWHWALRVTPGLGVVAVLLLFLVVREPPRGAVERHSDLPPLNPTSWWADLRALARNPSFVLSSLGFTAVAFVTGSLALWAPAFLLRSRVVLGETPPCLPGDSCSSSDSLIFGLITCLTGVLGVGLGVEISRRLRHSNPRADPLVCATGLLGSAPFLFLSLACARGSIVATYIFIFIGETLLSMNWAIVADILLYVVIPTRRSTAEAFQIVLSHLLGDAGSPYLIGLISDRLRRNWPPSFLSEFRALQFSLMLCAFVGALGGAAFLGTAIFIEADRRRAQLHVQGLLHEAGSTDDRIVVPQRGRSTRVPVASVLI
Chain of UniProt Q9HBM1 (Q9HBM1 whole entry, looked up): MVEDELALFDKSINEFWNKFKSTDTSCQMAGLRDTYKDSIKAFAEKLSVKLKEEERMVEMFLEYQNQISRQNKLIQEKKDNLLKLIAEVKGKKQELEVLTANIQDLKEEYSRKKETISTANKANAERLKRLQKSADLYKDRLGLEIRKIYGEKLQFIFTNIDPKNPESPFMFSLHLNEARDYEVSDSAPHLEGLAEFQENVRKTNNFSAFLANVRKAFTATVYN
Chain of UniProt Q8N1S5 (Q8N1S5 whole entry, looked up): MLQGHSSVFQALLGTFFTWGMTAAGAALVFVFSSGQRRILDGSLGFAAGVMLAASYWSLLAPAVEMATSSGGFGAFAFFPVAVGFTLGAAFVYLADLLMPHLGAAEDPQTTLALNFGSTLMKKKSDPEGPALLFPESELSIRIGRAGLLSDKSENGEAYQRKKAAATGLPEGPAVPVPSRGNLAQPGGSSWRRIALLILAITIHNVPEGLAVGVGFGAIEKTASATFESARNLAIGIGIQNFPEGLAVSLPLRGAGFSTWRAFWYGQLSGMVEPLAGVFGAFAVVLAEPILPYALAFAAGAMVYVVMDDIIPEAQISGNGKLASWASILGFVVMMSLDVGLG
Chain of UniProt P78314 (P78314 whole entry, looked up): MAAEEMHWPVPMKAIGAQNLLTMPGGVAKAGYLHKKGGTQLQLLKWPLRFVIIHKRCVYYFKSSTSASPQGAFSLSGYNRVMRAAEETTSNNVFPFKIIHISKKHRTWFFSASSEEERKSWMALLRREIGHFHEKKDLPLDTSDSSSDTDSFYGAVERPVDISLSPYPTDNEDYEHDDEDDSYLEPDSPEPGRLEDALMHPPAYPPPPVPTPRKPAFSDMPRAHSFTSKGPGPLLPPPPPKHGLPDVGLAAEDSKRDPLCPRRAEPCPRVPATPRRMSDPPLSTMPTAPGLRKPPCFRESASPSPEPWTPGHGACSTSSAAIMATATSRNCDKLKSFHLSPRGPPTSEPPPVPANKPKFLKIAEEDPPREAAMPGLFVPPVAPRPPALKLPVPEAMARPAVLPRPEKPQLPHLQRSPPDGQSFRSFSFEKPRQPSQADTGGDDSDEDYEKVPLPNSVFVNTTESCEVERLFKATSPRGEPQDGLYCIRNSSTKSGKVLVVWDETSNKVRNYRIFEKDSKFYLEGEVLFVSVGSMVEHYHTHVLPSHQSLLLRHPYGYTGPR
Chain of UniProt P35711 (P35711 whole entry, looked up): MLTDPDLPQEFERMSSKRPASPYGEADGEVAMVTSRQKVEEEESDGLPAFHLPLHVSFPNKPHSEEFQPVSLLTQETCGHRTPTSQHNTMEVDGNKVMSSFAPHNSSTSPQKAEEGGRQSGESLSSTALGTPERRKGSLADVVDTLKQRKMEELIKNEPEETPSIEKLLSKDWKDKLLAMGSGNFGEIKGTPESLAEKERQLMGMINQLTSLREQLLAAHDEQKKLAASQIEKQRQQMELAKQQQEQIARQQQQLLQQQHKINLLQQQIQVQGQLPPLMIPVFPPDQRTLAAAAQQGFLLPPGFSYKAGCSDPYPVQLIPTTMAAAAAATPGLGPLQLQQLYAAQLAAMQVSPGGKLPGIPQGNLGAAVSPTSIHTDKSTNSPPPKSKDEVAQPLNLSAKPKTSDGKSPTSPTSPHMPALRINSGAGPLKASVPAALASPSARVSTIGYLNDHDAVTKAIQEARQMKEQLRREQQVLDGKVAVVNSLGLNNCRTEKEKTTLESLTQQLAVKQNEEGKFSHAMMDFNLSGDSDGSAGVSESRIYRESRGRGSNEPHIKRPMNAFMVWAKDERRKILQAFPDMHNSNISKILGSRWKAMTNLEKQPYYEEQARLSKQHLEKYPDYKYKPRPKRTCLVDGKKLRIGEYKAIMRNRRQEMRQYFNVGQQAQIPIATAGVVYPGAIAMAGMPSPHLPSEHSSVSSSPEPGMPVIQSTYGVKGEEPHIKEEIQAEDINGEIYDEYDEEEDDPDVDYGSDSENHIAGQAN
Chain of UniProt Q16563 (Q16563 whole entry, looked up): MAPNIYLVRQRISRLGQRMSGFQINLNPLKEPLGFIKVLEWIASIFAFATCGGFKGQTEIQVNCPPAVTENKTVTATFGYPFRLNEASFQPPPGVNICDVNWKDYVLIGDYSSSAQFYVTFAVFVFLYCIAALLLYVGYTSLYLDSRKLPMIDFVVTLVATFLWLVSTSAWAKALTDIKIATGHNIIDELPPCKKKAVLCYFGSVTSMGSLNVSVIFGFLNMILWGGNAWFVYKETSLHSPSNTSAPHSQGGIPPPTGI

SOX5 (UniProt P35711): the log2 fold change was -0.169 in the test with erlotinib; 0.08 in [1]; 0.025 in [2]; 0.38 (active) in [3]; 0.131 in test [4]; 0.059 in test [5]. Besides, the log2 fold change in [6] was -0.239; in test [7] it was 0.028; in [8], 0.154; with IRAK-1-4 Inhibitor I, 0.044.

Consider SLC39A11 (UniProt Q8N1S5), for which the log2 fold change with erlotinib is -0.093; in [1] it was 0.116; in test [2], -0.047; in [3] it was -0.139; in test [4], -0.071; in test [5] it was 0.05. The log2 fold change in [6] was 0.062; in test [7] it was 0.385 (active); in test [8], 0.058; with IRAK-1-4 Inhibitor I, -0.053.

Turning to SKA1 (UniProt Q96BD8), the log2 fold change with erlotinib is -0.029; in test [1], -0.015; in test [2], 0.029; in test [3], 0.072; in test [4] it was -0.062; in [5], 0.065. Further, the log2 fold change in [6] was -0.06; in [7] it was 0.02; in test [8], -0.094; in the test with IRAK-1-4 Inhibitor I, 0.013.

Take SLU7 (UniProt O95391): the log2 fold change is -0.02 in the test with erlotinib; -0.086 in test [1]; -0.021 in test [2]; 0.09 in [3]; -0.026 in test [4]; 0.021 in test [5]. The log2 fold change in test [6] is 0.036; in test [7], -0.096; in test [8], -0.041; with IRAK-1-4 Inhibitor I, -0.07.

With SLC19A1 (UniProt P41440), the log2 fold change with erlotinib was -0.032; in test [1], -0.024; in test [2], 0.049; in test [3], -0.04; in test [4], -0.025; in test [5], -0.001. The log2 fold change in test [6] is -0.017; in [7], -0.023; in test [8], 0.023; with IRAK-1-4 Inhibitor I, 0.033.

Regarding STK39 (UniProt Q9UEW8), the log2 fold change in the test with erlotinib is 0.006; in [1], 0.08; in test [2], -0.001; in test [3], -0.014; in test [4] it was -0.03; in [5], 0. Moreover, the log2 fold change in [6] was -0.133; in [7] it was -0.004; in test [8], -0.013; in the test with IRAK-1-4 Inhibitor I, -0.003.

Turning to SPC25 (UniProt Q9HBM1), the log2 fold change in the test with erlotinib is 0.021; in test [1] it was -0.065; in test [2] it was -0.006; in test [3], 0.059; in [4], -0.034; in test [5] it was 0.021. Further, the log2 fold change was -0.006 in test [6], -0.039 in test [7], 0.018 in test [8] and 0.027 with IRAK-1-4 Inhibitor I.

Take SH3BP2 isoform 4 (UniProt P78314): the log2 fold change in the test with erlotinib was -0.037; in test [1] it was 0.213; in test [2], 0.001; in test [3], 0.044; in test [4] it was -0.103; in test [5], 0.088. The log2 fold change is -0.073 in test [6] and 0.03 in the test with IRAK-1-4 Inhibitor I.

Turning to SPNS1 (UniProt Q9H2V7), the log2 fold change with erlotinib was 0.015; in [1] it was -0.043; in test [2] it was -0.02; in [3], 0.043; in [4], -0.031; in test [5] it was 0.029. Further, the log2 fold change in test [6] is -0.063; in test [7] it was 0; in test [8], 0.044; with IRAK-1-4 Inhibitor I, 0.032.

As for SSX5 isoform 2 (UniProt O60225), the log2 fold change with erlotinib is -0.302; in [1] it was 0.12; in [2], -0.142; in test [3], 0.195; in test [4] it was -0.125; in test [5] it was 0.043. Also, the log2 fold change was -0.027 in test [6], 0.23 in [7], -0.219 in test [8] and 0.007 with IRAK-1-4 Inhibitor I.

As to SORBS3 (UniProt O60504), the log2 fold change is -0.01 with erlotinib; 0.028 in test [1]; 0.021 in [2]; 0.018 in test [3]; -0.054 in [4]; -0.092 in [5]. Further, the log2 fold change is 0.057 in [6], 0.09 in test [7], 0.129 in test [8] and 0.088 with IRAK-1-4 Inhibitor I.

On to SVIP (UniProt Q8NHG7), for which the log2 fold change is 0.037 in the test with erlotinib; 0.013 in test [1]; -0.004 in test [2]; -0.007 in [3]; 0.001 in test [4]; 0.041 in test [5]. The log2 fold change in test [6] is -0.012; in test [7] it was 0.107; in test [8] it was 0.057; with IRAK-1-4 Inhibitor I, 0.001.

Take SYPL1 (UniProt Q16563): the log2 fold change with erlotinib was 0.026; in test [1], -0.017; in test [2] it was -0.014; in test [3], 0.016; in [4], 0.04; in test [5], 0.025. The log2 fold change in test [6] is 0.002; in test [7], 0.014; in [8], 0.002; with IRAK-1-4 Inhibitor I it was 0.032.

Consider STK4 (UniProt Q13043), for which the log2 fold change in the test with erlotinib was -0.013; in test [1], -0.15; in test [2], -0.033; in test [3], -0.061; in test [4], -0.008; in [5] it was -0.009. Besides, the log2 fold change in test [6] is 0.165; in test [7] it was 0.187; in test [8], 0.053; in the test with IRAK-1-4 Inhibitor I it was 0.018.

For STK11IP (UniProt Q8N1F8), the log2 fold change with erlotinib was 0.015; in test [1] it was 0.008; in test [2], -0.002; in [3] it was -0.071; in [4] it was 0.007; in [5] it was -0.007. Also, the log2 fold change in [6] was 0.025; in [7], -0.029; in [8], 0.033; in the test with IRAK-1-4 Inhibitor I, 0.053.
